# From PubChem BioAssay (NCATS)
# Values joined by “and” are separate entries in the source; they are usually repeats but may differ in a detail not shown here. Equal values may be shown once. Inconclusive results are not listed. Active and inactive are the calls of the source. Calls come from the whole dose curve; as a rule, active = well fitted inhibition curve with a large enough effect; inconclusive = small, poorly fitted or top-dose-only effect; inactive = no such curve, though single readings can be large or run the other way.
# Target: Furin (Homo sapiens) (UniProt P09958)
# Test: Furin counterscreen qHTS for Zika virus inhibitors (AID 1347149); note: nearly all actives have a fitted effect of over 70% in size
# Settings: furin enzymatic counterscreen, fluorogenic substrate; series mostly up to 57.5 µM
# Source text: Avindra Nath, Ph.D., National Institute of Neurological Disorders and Stroke (NINDS), Bethesda, MD
# Radhakrishnan Padmanabhan, Ph.D., Georgetown University (GU), Washington D.C.
# Zika Virus causes congenital defects, including microcephaly and is associated with Guillain-Barre syndrome, eningoencephalitis and myelitis in infected adult. […] Using a target-based approach, we hope to establish a screening paradigm to uncover novel, cell-active NS2B-NS3 protease (Zika Virus) specific inhibitors from NCATS' collection of small molecules using qHTS.
# Four assay panel was created to identify potential Zika Virus inhibitors. Namely, (1) GU unlinked NS2B-NS3 AMC tagged protease qHTS, (2) GU unlinked NS2B-NS3 Rhodamine tagged protease qHTS, (3) NINDS linked NS2B-NS3 AMC tagged protease qHTS, (4) NINDS linked NS2B-NS3 Rhodamine tagged protease qHTS. Active compounds were re-acquired and re-screened to confirm inhibition. Inhibitors were further screened against various confirmatory and counterscreens in dose response format.
# Early Translation Branch (ETB)
# National Center for Advancing Translational Sciences (NCATS), Rockville, MD
# National Institute of Health (NIH), Bethesda, Maryland
# 1536-well Furin BOC-RVRR-AMC Protocol:
# Human recombinant Furin Serine Protease was purchased from Peprotech (catalog #450-47; full length; Rocky Hill, NJ). Briefly, 3 microL of enzyme (final concentrations of 5 nM), in assay buffer (100 mM HEPES pH 7.0, 1 mM CaCl2 with 0.01% Triton X-100) were dispensed into a 1,536-well solid-bottom black plate (Greiner Bio One, Monroe, NC). Twenty-three nL of compounds (final concentration range 7.28 nM to 114 microM) or control Furin Inhibitor I (Dec-RVKR-CMK; final concentration range 0.248 nM to 8.12 microM) were transferred via Wako Pin-tool (Wako Automation, Richmond, VA). Samples were incubated (RT, protected from light) for 15 minutes followed by a 1 microL substrate addition of BOC-RVRR-AMC (final concentration of 2 microM; Km = ~15 muM90). Plates were then read immediately on a ViewLux High-throughput CCD imager (PerkinElmer, Waltham, MA) equipped with standard UV fluorescence optics (340(30) nm excitation, 450(20) nm emission), then incubated (37C, protected from light) for 15 or 30 minutes (~9% conversion). The change in fluorescence intensity over the 15-minute reaction period was normalized against no-inhibitor and no-enzyme controls and the resulting percent inhibition data were fitted to a 4-parameter Hill equation. Furin Inhibitor I was used as intraplate control.
# Potency is the fitted concentration of half-maximal effect.
# Furin (Homo sapiens), sequence (P09958 whole entry, looked up): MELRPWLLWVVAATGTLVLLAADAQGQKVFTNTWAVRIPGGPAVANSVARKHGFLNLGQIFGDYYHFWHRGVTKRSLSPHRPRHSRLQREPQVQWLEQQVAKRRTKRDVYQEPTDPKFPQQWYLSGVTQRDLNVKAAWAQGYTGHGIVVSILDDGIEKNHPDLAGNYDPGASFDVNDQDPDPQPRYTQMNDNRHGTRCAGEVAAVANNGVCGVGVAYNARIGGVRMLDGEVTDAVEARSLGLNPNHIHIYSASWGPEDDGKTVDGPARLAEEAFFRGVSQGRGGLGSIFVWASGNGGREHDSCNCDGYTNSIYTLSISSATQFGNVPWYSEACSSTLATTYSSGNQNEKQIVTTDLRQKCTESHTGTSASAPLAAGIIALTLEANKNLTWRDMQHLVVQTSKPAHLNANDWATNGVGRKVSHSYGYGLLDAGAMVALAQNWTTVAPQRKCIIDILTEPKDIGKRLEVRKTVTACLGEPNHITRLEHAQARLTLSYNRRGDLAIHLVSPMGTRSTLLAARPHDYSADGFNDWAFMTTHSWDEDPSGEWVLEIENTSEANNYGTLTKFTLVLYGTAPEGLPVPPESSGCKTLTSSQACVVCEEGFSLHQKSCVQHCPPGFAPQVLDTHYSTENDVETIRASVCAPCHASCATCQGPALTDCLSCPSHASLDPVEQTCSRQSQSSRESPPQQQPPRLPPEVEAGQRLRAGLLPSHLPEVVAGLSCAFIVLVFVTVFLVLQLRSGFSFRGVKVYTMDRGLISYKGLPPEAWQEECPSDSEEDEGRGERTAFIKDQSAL
row,SMILES,Potency
1,CC1(C)CCC(CN2CCN(c3ccc(C(=O)NS(=O)(=O)c4ccc(NCC5CCOCC5)c([N+](=O)[O-])c4)c(Oc4cnc5[nH]ccc5c4)c3)CC2)=C(c2ccc(Cl)cc2)C1,inactive
2,Cc1cc(OCCCc2c(C(=O)O)n(Cc3cccnc3)c3c(-c4c(COc5ccc(N6CCN([S+](C)(=O)[O-])CC6)cc5)nn(C)c4C)cccc23)cc(C)c1Cl,21.5 µM (active)
3,CC=CCC(C)C(O)C1C(=O)NC(CC)C(=O)N(C)CC(=O)N(C)C(CC(C)C)C(=O)NC(C(C)C)C(=O)N(C)C(CC(C)C)C(=O)NC(C)C(=O)NC(C)C(=O)N(C)C(CC(C)C)C(=O)N(C)C(CC(C)C)C(=O)N(C)C(C(C)C)C(=O)N1C (stereo not drawn),0.0152 µM (active)
4,COc1ccc2cc(-c3nc(-c4ccc(S(C)=O)cc4)[nH]c3-c3ccncc3)ccc2c1 (stereo not drawn),3.83 µM (active)
5,NC(=O)c1ccc2nc(-c3ccc(Oc4ccc(Cl)cc4)cc3)[nH]c2c1,34 µM (active)
6,Cc1ccn(-c2ccc(-c3ncco3)cc2)c(=O)c1-c1ccc2nc(N)ncc2c1,21.5 µM (active)
7,O=c1c(O)c(-c2ccc(O)cc2)oc2cc(O)cc(O)c12,inactive
8,NC(=O)c1cccc2[nH]c(-c3ccc([C@H]4CCCN4)cc3F)nc12,21.5 µM (active)
9,C[C@H](NC(=O)C(=O)Nc1ccccc1C(C)(C)C)C(=O)N[C@@H](CC(=O)O)C(=O)COc1c(F)c(F)cc(F)c1F,inactive
10,CC1CCC(C(=O)N(c2cc(C#CC(C)(C)C)sc2C(=O)O)C2CCC(O)CC2)CC1 (stereo not drawn),inactive
11,CC(=O)Nc1ccc([C@H](C)C(=O)Nc2ncc(C(C)C)s2)cc1,inactive
12,CS(=O)c1ccc(-c2nc(-c3ccc(F)cc3)c(-c3ccncc3)[nH]2)cc1 (stereo not drawn),24.1 µM (active) and 21.5 µM (active)
13,O=C(O)c1c(Cl)c(Cl)c(Cl)c(Cl)c1-c1c2cc(I)c(=O)c(I)c-2oc2c(I)c(O)c(I)cc12,inactive
